Data from PubChem BioAssay AID778 (Sanford-Burnham Center for Chemical Genomics, 2007).
In all, about 96,000 compounds went through this assay and about 20,000 (21%) were called active. Not all results are given here. Values without a mark were called inactive.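 The calls were made as follows: active = CYP2C19 inhibition above a set limit at 5 µM in the primary screen (cut at about 50% in these data); inactive = the rest.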

Biological target: Cytochrome P450 2C19 (Homo sapiens) (UniProt P33261)
Assay: blockers of cytochrome P450 2C19 activity – biochemical, luminescence, ADME assay, primary screen (AID 778);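 also: plate controls were negative control wells for no effect and 2.5 mM tranylcypromine positive control for full effect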
Settings: CYP2C19 Supersomes, luciferin-H EGE luminescence, 30 min; at 5 µM; active compounds read high

Cytochrome P450 2C19 (Homo sapiens), sequence (P33261 whole entry, looked up): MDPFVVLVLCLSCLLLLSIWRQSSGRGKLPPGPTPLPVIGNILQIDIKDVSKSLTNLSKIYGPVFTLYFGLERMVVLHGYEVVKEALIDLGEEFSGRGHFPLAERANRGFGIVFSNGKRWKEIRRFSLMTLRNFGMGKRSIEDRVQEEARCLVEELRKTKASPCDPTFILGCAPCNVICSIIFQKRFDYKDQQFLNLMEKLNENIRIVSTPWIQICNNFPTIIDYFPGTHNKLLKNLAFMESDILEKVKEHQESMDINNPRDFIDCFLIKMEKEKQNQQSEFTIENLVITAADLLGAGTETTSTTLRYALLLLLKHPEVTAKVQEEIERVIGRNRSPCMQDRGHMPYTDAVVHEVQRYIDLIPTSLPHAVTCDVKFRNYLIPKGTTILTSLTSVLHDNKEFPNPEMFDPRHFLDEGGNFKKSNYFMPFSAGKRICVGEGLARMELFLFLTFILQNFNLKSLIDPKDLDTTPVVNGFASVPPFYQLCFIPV

SMILES	inhibition
Cc1cc(C)c([N+](=O)[O-])cc1-c1ccc(/C=N/NC(=O)c2nonc2N)o1	3.8%
O=C(c1ccccc1)c1cc(-c2ccccn2)c(N2CCOCC2)s1	14.1%
COc1ccc(C(=O)n2nc(-c3ccc(Cl)cc3)nc2N)cc1OC	1.7%
Cc1ccc(-n2nc3c(c2NC(=O)c2ccc4c(c2)OCO4)CSC3)c(C)c1	3.6%
O=C(NCc1ccco1)c1ccc(Cn2c(=O)c3sccc3n(Cc3ccc(F)cc3)c2=O)cc1	79.8% (active)
O=c1nc2s/c(=C\c3ccco3)c(=O)n2nc1Cc1ccccc1	-5.5%
CCCc1nc2ccccc2c(C(=O)OCC(=O)c2ccc3c(c2)NC(=O)CO3)c1CC	-9.7%
O=C(CSc1nnc(-c2ccc(NS(=O)(=O)c3ccccc3)cc2)o1)NCC1CCCO1 (stereo unspecified)	46.1%
CCOC(=O)c1cc2occc2n1CC(=O)N1CCN(C(=O)c2ccco2)CC1	-4%
COCCCN1C(=O)c2ccc(C(=O)Nc3ccc(OC)cc3OC)cc2C1=O	61.8% (active)
O=C(C1CC1)N1CCN=C1SCc1ccc(Cl)cc1	98.5% (active)
Cc1nonc1NC(=O)c1ccccc1Br	-11.9%
C/C(N)=C(\C#N)C(=O)NCCc1ccccn1	-6.3%
CCOC(=O)c1cc(NC(=O)c2cccnc2)cc(C(=O)OCC)c1	22.9%
CC(CCc1ccccc1)NC(=O)c1ccc(Br)o1 (stereo unspecified)	57.2% (active)
CC(C)c1ccc(OCC(O)Cn2cnc3ccccc32)cc1 (stereo unspecified)	7.2%
COCCCNC(=O)CCc1nc2cccnc2n1Cc1ccc(OC)cc1	-3%
CCn1c2c(c3ccc(OC)cc31)CCCC2=O	7.5%
O=c1nc(N2CCOCC2)nc2n1CCO2	1.1%
CCn1c(SCC(=O)NCC2CCCO2)nc2cc(S(=O)(=O)N3CCCCC3)ccc21 (stereo unspecified)	11%
Cc1ccc(S(=O)(=O)NCc2csc(C)n2)c(C)c1	13.3%
Cc1nnc(SCC(=O)NC2CCCC2)s1	19.1%
CS(=O)(=O)c1ccc2nc(NC(=O)C3CCCCC3)sc2c1	-0.8%
COc1ccc(CCNC(=O)CCn2c(=O)oc3ccccc32)cc1OC	1.4%

SMILES	inhibition
COc1ccccc1N=C1SC(C)CN1C(=O)C1CCC1 (stereo unspecified)	-1.1%
Oc1ccc2nc(Cc3ccccc3)[nH]c2c1	23.6%
C[N+]1(CCNC(=O)/C=N/O)CCCCC1	3.7%
Cc1ccc(S(=O)(=O)N2CC(=O)Nc3ccccc32)cc1C	60.4% (active)
Cc1ccc(C(=O)N/C(=C/C=C/c2ccccc2)C(=O)NCc2ccco2)cc1	50.8% (active)
O=C(CS(=O)(=O)Cc1ccccc1)Nc1cccnc1	6.9%
CCN(CC)S(=O)(=O)c1ccc2c3c(cccc13)C(=O)S2	81.1% (active)
Cc1cc2nc(C)n(CCCNC(=O)Nc3ccccc3)c2cc1C	20.3%
Cc1nnc(OCC(=O)NCCC2=CCCCC2)c2ccccc12	55.2% (active)
COc1cc(C2C(C(=O)Nc3ccc(F)cc3)=C(C)Nc3nc(CCCO)nn32)cc(OC)c1OC (stereo unspecified)	11.1%
CCOC(=O)c1sc(NC(=O)c2cc(S(=O)(=O)N3CCOCC3)ccc2C)nc1C	35.4%
COC(=O)c1ccc(COC(=O)c2c(C)nn(Cc3ccccc3Cl)c2Cl)o1	90.5% (active)
CC(C)(C)c1ccc(NC(=O)NCc2ccco2)cc1	2%
COC(=O)C1=C(Nc2ccc(OC)cc2)C=C(C)C(C(=O)OC)C1c1ccc(C)cc1 (stereo unspecified)	33.3%
Cc1nnc(SCC(=O)Nc2ncc3c(n2)CC(C)(C)CC3=O)s1	1.5%
CCCS(=O)(=O)Nc1c(C(=O)O)[nH]c2ccccc12	11.8%
C=CCn1c(SCC(=O)c2ccc(Br)cc2)nnc1C(C)NC(=O)Cc1ccc(OC)cc1 (stereo unspecified)	11.6%
CCOC(=O)c1nc(Nc2ccc(C(=O)OC)cc2)c2ccccc2n1	49.1%
COC(=O)c1c(NC(=O)CSc2nncs2)sc2c1CCCCC2	82.9% (active)
CCn1c(-c2ccoc2C)n[nH]c1=S	1.3%
CC(=O)N1Cc2ccccc2CC1C(=O)O (stereo unspecified)	-21.6%
Cc1sc(NC(=O)C2C3CCC(O3)C2C(=O)O)c(C(=O)OC(C)C)c1-c1ccc(Cl)cc1 (stereo unspecified)	19.7%
O=C(Nc1nnc(-c2ccc(Cl)cc2)o1)c1ccccc1Br	6.2%
COc1ccc(S(=O)(=O)N2CCC(C(=O)N3CCc4ccccc4C3)CC2)cc1OC	53.6% (active)

SMILES	inhibition
COc1ccc(OCCCC(=O)Nc2nnc(C3CCCO3)s2)cc1 (stereo unspecified)	34.1%
CCOc1ccccc1Oc1cn[nH]c1-c1ccc(OC)cc1O	100% (active)
O=C(OCN1C(=O)c2ccccc2C1=O)/C(=C\c1ccco1)NC(=O)c1ccccc1	17.6%
CCOP1(=O)C=C(C(C)(C)C)OC1c1ccc(F)cc1 (stereo unspecified)	15.6%
CC(Cc1cccs1)NC(=O)NC1CCCCC1 (stereo unspecified)	21%
COc1ccc(C(=O)CN(C(=O)c2ccc(Cl)cc2)N2C(=O)c3ccccc3C2=O)cc1	36%
COc1ccccc1-n1cnc2cc(NS(=O)(=O)c3ccccc3)ccc21	64.8% (active)
CC1(C)CC(=O)C(C=NCCC2=CCCCC2)=C(O)C1	9.5%
COc1ccccc1CSc1nc2ccccc2[nH]1	51.7% (active)
O=C(Nc1cc(-c2nn(CC(=O)N3CCCCC3)c(=O)c3ccccc23)ccc1N1CCOCC1)c1ccc(Cl)cc1	7.3%
COCCOC(=O)C1=C(C)N=c2s/c(=C\c3cccs3)c(=O)n2C1c1cccs1 (stereo unspecified)	45.2%
Nc1ccc(C(=O)OCC(=O)NC2CCCc3ccccc32)cc1[N+](=O)[O-] (stereo unspecified)	34.6%
CC(CNC(=O)c1ccc(Br)o1)NC(=O)c1ccc(Br)o1 (stereo unspecified)	10.7%
CC(=O)C1=C(O)C(=O)N(c2ccc(S(N)(=O)=O)cc2)C1c1ccccc1F (stereo unspecified)	-8%
CC1(C)Cc2ccccc2-c2nc(CN3CCOCC3)[nH]c(=O)c21	9.2%
CCOC(=O)CSc1nnc(CNc2ccc(F)cc2)o1	56.5% (active)
O=C(Nc1ccccc1N1CCN(c2ccccc2)CC1)c1cccc(F)c1	79.2% (active)
COc1ccc(COC(=O)c2n[nH]c3ccccc23)cc1F	57.1% (active)
Cc1ccc(-c2nnc(C)c(N3CC(C)OC(C)C3)n2)cc1 (stereo unspecified)	7.3%
O=C(Cn1c(=O)n(Cc2ccco2)c(=O)c2ccccc21)NCC1CCCO1 (stereo unspecified)	7.3%
CCC(=O)Nc1nc(OC)cc(OC)n1	2.1%
Cc1cc(C(=O)Nc2c(C)nn(Cc3ccccc3)c2C)on1	11.7%
COc1ccccc1C1/C(=C(/O)c2ccc(OC(C)C)cc2)C(=O)C(=O)N1c1cc(C)on1 (stereo unspecified)	-7.6%
Cc1nn(-c2ccccc2)c2c1C(=O)NC(=O)C(C)(C)C2	28%

SMILES	inhibition
CC1CC(C)CN(C/C=C/c2ccccc2[N+](=O)[O-])C1 (stereo unspecified)	29.7%
CCn1c2ccccc2c2cc(NC(=O)C/C(C)=N/NC(=O)c3ccccc3N)ccc21	54.7% (active)
CC(=O)Nc1nc(C)c(Cc2ccccc2)c(=O)[nH]1	6.3%
Cc1cc(NC(=O)c2cnn3cccnc23)n(-c2ccccc2)n1	25%
Cn1c(C(=O)NCCc2ccsc2)cc2c(=O)n(C)c3ccccc3c21	11.7%
O=C(CCn1c(=O)[nH]c2ccccc2c1=O)NCCCN1CCN(c2cccc(Cl)c2)CC1	13.5%
COc1ccc(CN(Cc2ccco2)S(=O)(=O)c2ccc(S(=O)(=O)N3CCCC3)cc2)cc1	38.7%
Cc1ccc(-c2nc(C)sc2CC(=O)O)cc1	29.8%
Cn1c(=O)c2c(nc(N3CCCCCC3)n2CC(=O)c2ccc(Br)cc2)n(C)c1=O	0.8%
N#CCCn1cnc2ccccc21	1.7%
O=c1[nH]c2c(c(=O)n1Cc1ccccc1)CCC2	-3.7%
CC1CC(c2ccccc2)n2nc(NC(=O)c3cccs3)nc2N1 (stereo unspecified)	7.3%
CC(=O)NS(=O)(=O)c1ccc(NC(=S)NC(=O)C(C)(C)C)cc1	-2.4%
CCC(C)n1[nH]c(=O)c2c(C)cc(C)nc21 (stereo unspecified)	10.9%
CCOc1ccc(C(=O)Nc2cc(OC)ccc2OC)cc1	77% (active)
Cc1ccc(S(=O)(=O)N(c2cccc(C)c2)C2CCS(=O)(=O)C2)cc1 (stereo unspecified)	-10.2%
CC1CCCC(NC(=O)CSc2nccn2C)C1C (stereo unspecified)	97.2% (active)
Fc1ccccc1/C=C1\CCCC2=C1Nc1ncnn1C2c1ccccc1F (stereo unspecified)	45.3%
O=c1cc(CN2CCN(c3cccc(Cl)c3)CC2)c2cc3c(cc2o1)CCCC3	12.6%
CCNC(=S)N1CCN(C(=O)c2ccco2)CC1	5.5%
O=C(NCc1ccc(Cl)cc1)c1cc2c(nc3sccn32)s1	14.8%
N#Cc1ccc(Oc2cc(C(F)(F)F)nc(-c3ccccn3)n2)cc1	6.7%
O=c1c2ccccc2nc2n1C(CSc1ccc(F)cc1)CN2 (stereo unspecified)	-3.9%
COc1ccc(OC)c(NC(=O)CN2CCN(C(=O)c3ccco3)CC2)c1	8.8%
